# Assay results published in PubChem BioAssay AID463195 (Sanford-Burnham Center for Chemical Genomics, 2010).
# About 4,600 (1.4%) of roughly 330,000 compounds were called active. What follows is part of a selection rich in actives, with near analogues and random picks from the rest. Values without a mark were called inactive.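 How the source made its calls: active means inhibition of 40% or more at the single tested concentration; inactive means the rest.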
# Experiment: wild-type TIM10 yeast growth inhibition – luminescence, uHTS, counter-screen for tim10-1 yeast inhibitor project, primary screen (AID 463195);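 further: wild-type TIM10 isogenic control strain grown at permissive 25 °C; 0% = DMSO yeast wells and 100% = minimal medium wells without yeast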
# Conditions: S. cerevisiae TIM10 strain growth, BacTiter-Glo luminescence, 24 h; at 10 µM; active compounds read high
row,SMILES,inhibition
1,CCn1c(=O)c([N+](=O)[O-])c(NCc2ccc3c(c2)OCO3)c2ccccc21,15.2%
2,CN(C)CCCN(C(=O)c1ccc(S(=O)(=O)N2CCCCCC2)cc1)c1nc2ccc(Br)cc2s1,34.5%
3,O=S(=O)(c1ccccc1)N1CCc2ccccc21,2.66%
4,Cc1c(NC(=O)Nc2ccccc2Cl)sc(=S)n1C,2.45%
5,CC(=O)c1ccc(OC(=O)N2CCOCC2)cc1,9.97%
6,CCC(C)(C)n1nnnc1C(c1cccs1)N1CCN(c2nc3ccccc3s2)CC1 (centres undefined),37.8%
7,Cc1ccc2nc(Nc3ncc4c(n3)CC(C)(C)CC4=O)nc(C)c2c1,5.07%
8,CC1=C(C)CC(C(=O)NNC(=O)c2csc3c2CCC(C(C)(C)C)C3)C(C(=O)O)C1 (centres undefined),5.91%
9,COC(=O)c1ccc(CNC(=O)c2ccc(S(=O)(=O)N3CCCCCC3)cc2)cc1,-4.47%
10,COc1ccc(N2C(=O)CC(Sc3n[nH]c(-c4ccc(C)cc4)n3)C2=O)cc1 (centres undefined),54% (active)
11,Cc1ccc(Nc2nc(Cl)c(C=O)s2)cc1,41.1% (active)
12,Cc1cccc(NC(=S)Nc2ccc(Cl)c(Cl)c2)c1,24.3%
13,CCOC(=O)C(=Cc1ccccc1OC)C(=O)OCC,49% (active)
14,COc1ccc(C(=O)Nc2ccccc2C(=O)N/N=C/c2ccccc2OC)cc1,64.2% (active)
15,CCc1ccc2nc(N(CCCN(C)C)C(=O)c3ccc4c(c3)OCCO4)sc2c1,13.5%
16,O=C(NCc1ccco1)c1cc2sccc2n1Cc1ccc(F)cc1,46.4% (active)
17,Cc1cc(Nc2ccccc2)n(C(=O)c2ccc(N)cc2)n1,57.7% (active)
18,Cc1ccc(C)c(OCCC(=O)OCC(=O)N2CCN(c3ccccc3)CC2)c1,5.69%
19,CCOC(=O)c1ccc(N2C(=O)CC(N3CC(C)OC(C)C3)C2=O)cc1 (centres undefined),8.24%
20,CCOCCCN1C(=O)C2C(C(=O)Nc3ccc(OCC)cc3)C3C=CC2(O3)C1C(=O)NC1CCCCC1 (centres undefined),5.11%
21,CC(=O)Nc1ccc(Nc2c([N+](=O)[O-])cc(S(C)(=O)=O)cc2[N+](=O)[O-])cc1,-6.6%
22,Cc1noc(C)c1S(=O)(=O)Nc1ccc(C(=O)N2CCN(c3ccc(F)cc3)CC2)cc1,3.71%
23,Cc1ccc(C2=N/C(=C\c3ccc(OS(=O)(=O)c4ccc(C)cc4)cc3)C(=O)O2)cc1,-5.54%
24,COc1ccc(CN2CCCC(C(=O)N3CCCCC3)C2)cc1 (centres undefined),-13%
25,O=C(Nc1cccc(NC(=O)N2CCN(c3ccccc3)CC2)c1)N1CCN(c2ccccc2)CC1,-4.11%
26,COc1ccccc1N1N=C(c2cccs2)CC1c1ccccc1 (centres undefined),23%
27,CC(=O)c1ccc(N2CCN(C(=O)c3ccc(Cl)c(S(=O)(=O)NC4CC4)c3)CC2)c(F)c1,-5.83%
28,Nn1cnnc1N/N=C/c1cc([N+](=O)[O-])c(Cl)cc1Cl,-10.5%
29,CN(C)Cc1c(O)ccc2occ(C(O)c3ccccc3)c12 (centres undefined),9.39%
